For 60 compounds, INHIBITION results are on record in ChEMBL document CHEMBL4513216, “Probing the Open Global Health Chemical Diversity Library for Multistage-Active Starting Points for Next-Generation Antimalarials” (ACS Infect Dis, 2020).

Each structure is given as a SMILES string. The whole screen tested about 69,000 compounds, of which about 8,600 (12%) showed an effect of 50% or more. Many of the other results were omitted from the sample, so strong results are more common in it than they were.

The subject of the assay is Plasmodium berghei. The assay is described as follows: Screen against P. berghei liver stage (PbLuc), transformed with Luciferase, at 10uM. Type of assay: functional, HepG2. The settings on record: tested at 10 uM.
As to `CNC(=O)C1CCCCN1C(=O)Cc1csc(-c2ccc(C)o2)n1` (stereo not given), the INHIBITION was -7.72%. Under `CCc1nccn1-c1cccc(C2CCCN2)n1` (stereo not given) stands 31.3%.

On to `COCc1cc(N2CCOC(c3ccc(Cl)c(Cl)c3)C2)ncn1` (stereo not given), for which the INHIBITION came out at 63.1%. As for `CCCC(=O)NC1CCCN(c2cncc(Br)c2)C1` (stereo not given), the INHIBITION is on record as 55.4%. For `CC1CN(C(=O)Nc2cc(C(F)(F)F)c[nH]c2=O)CCO1` (stereo not given), the INHIBITION is recorded as -4.12%.

On to `O=C(c1ccccn1)N1CCC2(COc3ncccc3S(=O)(=O)N2)C1` (stereo not given), for which the INHIBITION came to 67.3%. With `CNC(=O)N1CCC2(CC1)c1ncc(C)n1CCN2C`, the INHIBITION was 48.4%. `CN(C)CC1(O)CCN(C(=O)c2ccc(-n3cccn3)cc2Cl)C1` (stereo not given): the INHIBITION was 36.6%. As for `Cc1nc(C(C)C)sc1C(=O)NCC(C)(C)N1CCOCC1`, the INHIBITION was -20.1%. Consider `Fc1ccc(C2(c3noc(CCN4CCCCO4)n3)CCOC2)cc1` (stereo not given), for which the INHIBITION was -23.4%. For `COc1c(C2CCCN2Cc2nc(C3CC3)no2)c(C)nn1C` (stereo not given), the INHIBITION is recorded as 52.3%. For the compound `CN(C)c1nc(CNC(=O)Nc2cccc([S+](C)[O-])c2)cs1` (stereo not given), the INHIBITION is given as 12.4%. Under `Cc1nc(C2CCCN(S(C)(=O)=O)C2)sc1Br` (stereo not given) stands -7.66%. For `N#Cc1ccccc1N1CCCN(CC(=O)Nc2ccccc2Cl)CC1` the value was 63.7%; for `CCC(=O)N(C)C1CCN(Cc2ncc(C)c(OC)c2C)CC1`, 10.8%; for `CC(=O)N1CCCCC[C@@H]2[C@@H]1[C@H](c1cccc(F)c1)CN2CCC(N)=O`, 32.95%.

For the compound `CCS(=O)(=O)N1CCCN(CCCOC)CC1`, the INHIBITION is on record as 63%. Consider `O=C1N[C@H]2OCCC[C@H]2[C@H](c2ccc(C(=O)O)cc2)N1`, for which the INHIBITION is listed as -1.25%. With `O=C(NCc1ccccc1CN1CCC(O)CC1)Nc1ccccc1`, the INHIBITION is 40.2%. Take `COC(=O)CCN1CCC(C(=O)c2cc(F)ccc2F)CC1`: the INHIBITION was determined as 46.9%.

Take `Cc1ccc(CN2CCC3(CCCN(Cc4ccc(F)c(F)c4)C3)C2)o1` (stereo not given): the INHIBITION came out at 54.7%. Turning to `Cc1noc(C)c1CN1CCc2ncnc(-c3cccnc3)c2CC1`, the INHIBITION is recorded as 25.8%. On to `COc1ccc(CNCCc2cccc(C(N)=O)c2)cc1C`, for which the INHIBITION is 11.8%.

For the compound `COc1ccc(CNC(C)c2ccc(Cl)c(Cl)c2)c(OC)c1OC` (stereo not given), the INHIBITION was found to be 70.5%.

Consider `CCn1cc(NS(=O)(=O)c2ccc(F)cc2)c(C(=O)NCC(C)C)n1`, for which the INHIBITION was 22%. On to `COc1c(C(=O)NCc2cccnc2)nnn1Cc1ccccc1`, for which the INHIBITION amounted to 2.69%. Turning to `Cc1nn(C)c2nc(N(CCN(C)C)CC3CCCO3)sc12` (stereo not given), the INHIBITION came to 35.3%. Regarding `CN(C)CC(=O)N1Cc2cc(N(C)C)ccc2C1c1cnco1` (stereo not given), the INHIBITION was 33.4%. Regarding `NC(=O)c1cccc(CCNCc2cccs2)c1`, the INHIBITION was determined as 27.7%. For `O=C(NCc1nnc2n1CCC2)N(Cc1ccc(F)cc1)C1CC1`, the INHIBITION amounted to 50.4%. In the case of `CCN1CC(C(=O)N2CCN(CCn3cccc3)CC2)CCC1=O` (stereo not given), the INHIBITION came to 6.69%.

On to `C[C@@H]1CN(Cc2cccnc2)C[C@]12CCN(CCN1CCCC1)C2=O`, for which the INHIBITION was found to be 37.1%. Under `CO[C@H]1CCN(Cc2cccc(C)n2)[C@@H]2CN(Cc3cccnc3)C[C@H]12` stands 30.1%; under `CCc1cc(=O)[nH]c(-c2ccc(NC(CO)CC(C)C)nc2)n1` (stereo not given), -27.4%.

Turning to `COc1cccc(OC)c1-c1ccnc2cc(CC(=O)NC3CC3)nn12`, the INHIBITION is reported as 39.7%. As for `CCCNC(=O)c1nc2c(o1)CN(C(C)=O)C2`, the INHIBITION was -0.388%. Regarding `O=C(Nc1c(N2CCCC2)cccc1N1CCCC1)c1ccccn1`, the INHIBITION is on record as 55.4%. For `Cc1ccccc1CN(C)C(=O)CN1CCOC(Cn2cccn2)C1` (stereo not given), the INHIBITION was determined as -4.16%. As for `CCCc1ccc2oc(C(=O)N3CCN(CCC(N)=O)CC3)c(C)c2c1`, the INHIBITION turned out to be 18.5%. Regarding `NCC1Cc2cc(-c3nccc(N4CCC(O)CC4)n3)cc(Cl)c2O1` (stereo not given), the INHIBITION is reported as 43.9%. In the case of `CC(NC(=O)CNS(C)(=O)=O)c1ccccc1Oc1ccccc1` (stereo not given), the INHIBITION is 37.1%. For the compound `CC(C)(C)n1ncc2c1NC(=O)CC2c1ccccc1` (stereo not given), the INHIBITION turned out to be 5.65%. For the compound `COc1ccccc1N1CCCC(NC(=O)Nc2cccnc2)C1` (stereo not given), the INHIBITION was 10.7%.

Consider `CCc1ocnc1C(=O)N1CCC2(CCCN(CC(C)(C)C)C2=O)C1` (stereo not given), for which the INHIBITION stood at 32.2%. Regarding `Cc1nc(CN(C)Cc2nc(-c3ccccc3)no2)co1`, the INHIBITION is recorded as 14.3%. As to `O=C(c1ccc(C2CCCO2)s1)N1CCOCC1` (stereo not given), the INHIBITION is -48.4%. For `CCOC(=O)c1n[nH]cc1-c1cncn1CCCn1nc(C)cc1C` the value was 15.9%. For `Fc1ccc(-c2cnc(C3CCCN3)cn2)cc1` (stereo not given) the value was 27%. Under `CC(=O)Nc1nc(C2CCN(C(C)C)CC2)cs1` stands 23.4%; under `O=C(NC1(c2nccs2)CCCC1)c1cc(C2CC2)on1`, 36.5%. As for `Cc1cc(CN2CCN(C(=O)NC(C)c3cccnc3)CC2)no1` (stereo not given), the INHIBITION is reported as 7.15%.

Take `COC(=O)CNC(=O)Cn1ccc2ccc(F)cc21`: the INHIBITION was found to be 13.9%. For `Cc1cccc(C2(C(=O)NCC3CCN(CC(F)(F)F)C3)CCC2)c1` (stereo not given) the value was 5.03%. As to `COc1ccc(C2=NOC(CC#N)C2)cc1` (stereo not given), the INHIBITION was 45.8%.

Regarding `OC1(CNCCN2CCc3ccccc32)CNCCOC1` (stereo not given), the INHIBITION is listed as 36.1%. In the case of `CC(NC(=O)CCCC(=O)c1cccs1)c1nnc2n1CCC2` (stereo not given), the INHIBITION is reported as 7.12%. Under `CSCCC(=O)N1CCCC1c1nnc2n1CCCCC2` (stereo not given) stands 54.3%.

Regarding `CCCn1cc(CN2CCC(c3[nH]ncc3S(C)(=O)=O)C2)cn1` (stereo not given), the INHIBITION amounted to 45.6%. With `Cc1cnn(CC(=O)N2CCC3(CCC(=O)N(C4CCCC4)C3)CC2)c1`, the INHIBITION is recorded as 39.1%. Under `O=C(CNc1cccc(S(=O)(=O)C(F)F)c1)NCc1ccco1` stands 51.7%.
